A selection follows.
aSyn UTR act: Activators working through SNCA 5'UTR binding (MLPCN); 300,000 tested, 7.1% active; alpha-synuclein 5'UTR reporter, activators screen; activity score, % (tested at 7.5 µM), hits read low; AID 1814; in the data active = activity score below about -60%
The depositor's hits bear a star.

SMILES	aSyn UTR act
CCN(CC)c1ccc(/C=N/Nc2nc3ccccc3[nH]2)c(O)c1	84.5
Clc1cccc(/C=N/Nc2nnc(Cl)c3ccccc23)c1	-196.6*
Cc1ncsc1C(=O)Nc1nc2c(s1)CC(C)CC2 (stereo not drawn)	-126.1*
COc1ccc(OC)c(NC(=O)c2cc3sccc3n2C)c1	-93.3*
CCc1ccc(C(=O)Nc2cc3c(cc2Cl)OCCCO3)cc1	-172.2*
CCCC(=O)Nc1ccc(NC(=O)c2ccccc2Cl)nc1	-76.1*
c1ccc(CN=C2NN=C(c3ccccc3)CS2)cc1	-182.1*
Cc1ccccc1C(=O)N/N=C/c1ccccn1	-79.6*
Nc1ccc2c(c1)C(=O)c1ccccc1C2=O	-145.4*
CCCC(=O)Nc1ccc(NC(=O)c2cccc(OC)c2)nc1	-159.8*
CCCN=C(C)C1=C(O)c2ccccc2C1=O	-93.6*
C=CCSc1cc(C)nc2c(-c3ccccc3)cnn12	-74.3*
CC(=O)N1CCN(c2ccc(NC(=O)c3ccco3)cc2)CC1	-82.9*
COc1ccc2nc(NC(=O)c3ccc([N+](=O)[O-])o3)sc2c1	-160.7*
COc1ccc(C2Nc3ccccc3C(=O)N2c2ccc(C)cc2)cc1Cn1nnc2ccccc21 (stereo not drawn)	-121.6*
O=C(/C=C/c1ccccc1Cl)NCc1ccco1	-120.1*
COc1ccccc1Nc1nc2ccccc2[nH]1	-119.7*
Cc1ccc2c(Cl)c(C(=O)Nc3ccc4c(c3)OCO4)sc2c1	-148.3*
Cc1cc(C)n(-c2nc(SCCN(C)C)c3c4c(sc3n2)CCCC4)n1	-71.2*
CC(=O)Nc1ccc(/C=N/Nc2nncc3ccccc23)cc1	-126.2*
CCC(C)c1ccc2oc(-c3ccc(NC(=O)Cn4cnc5c(=O)n(C)c(=O)n(C)c54)cc3)nc2c1 (stereo not drawn)	-114.5*
O=C(/C(=C/c1ccc(Cl)cc1)c1nc2ccccc2[nH]1)c1cccs1	-177.7*
CCc1ccn2cc(-c3cc(-c4ccccc4)no3)nc2c1	94.4
CCn1cc(Cl)c(C(=O)Nc2cccc(C(F)(F)F)c2)n1	-105.4*
c1ccc2nc(-c3nccs3)ccc2c1	-126.1*
SMILES	aSyn UTR act
O=C1C(Cl)=C(NCCN2CCCCC2)C(=O)c2ccccc21	54.0
CC(=O)Nc1nonc1NC(=O)c1ccc(C(C)(C)C)cc1	-153.0*
Cc1cc2c(C)cc(=O)[nH]c2cc1NC(=O)CCl	-69.8*
C/C(=N\NC(=O)c1csc(C)c1C)c1ccc(Cl)s1	-124.9*
O=c1cc(COc2ccccc2[N+](=O)[O-])nc2sccn12	-83.1*
CS(=O)(=O)c1ccc2nc(NC(=O)c3cccc([N+](=O)[O-])c3)sc2c1	-136.0*
O=C(NCc1cccnc1)/C(=C\c1ccc(-c2ccc(Cl)c(Cl)c2)o1)S(=O)(=O)c1ccccc1	-331.6*
Cc1ccc(C(=O)N(CCN2CCCCC2)CC2CCCN(C3CCCC3)C2)s1 (stereo not drawn)	-76.6*
O=C(NCc1cccs1)c1nc2c(nnn2Cc2ccccc2Cl)c(=O)[nH]1	77.0
O=C(CCN1C(=O)/C(=C/c2ccccc2F)SC1=S)NC1C=CS(=O)(=O)C1 (stereo not drawn)	-62.2*
CCc1ccccc1NC(=O)c1ccc(-c2csc(C)n2)cc1	-143.0*
O=c1[nH]c(/C(Cl)=C/c2cc(Cl)ccc2O)nc2cc(Cl)ccc12	-89.7*
Cn1c(CNc2ccc(Cl)cc2)nc2ccccc21	-176.4*
O=C(/C=C/Sc1ccc(C(F)(F)F)cn1)c1ccccc1	-72.4*
S=C(Nc1ccccn1)Nc1ccccc1Cl	-83.0*
CC1CCCC(C)N1C(=O)c1cc(-c2ccc3c(c2)OCO3)on1 (stereo not drawn)	-131.3*
COc1cc(C(=O)Nc2nc3ccc(C)cc3s2)ccc1OCc1c(C)noc1C	-98.8*
COc1cccc(NC(=O)Nc2nc(SC)ns2)c1	-151.1*
CC1C/C(=C/c2ccccn2)C(=O)/C(=C/c2ccccn2)C1 (stereo not drawn)	88.9
CN1CCC(=NOc2ccc([N+](=O)[O-])cc2)CC1	-93.4*
CN(C)/C=C1/C(=O)N(c2ccc([N+](=O)[O-])cc2)N=C1c1ccccc1	-115.5*
O=C(NCc1cccs1)C(=O)c1c[nH]c2ccccc12	-122.7*
CC(=O)NCCNC(=O)c1ccc(CSc2ccc(Cl)cc2)cc1	-132.0*
CC(C)Cc1cc(-c2ccco2)c(C#N)c(N)n1	69.8
Nc1ccccc1-c1nc2ccccc2[nH]c1=O	-141.1*
SMILES	aSyn UTR act
Cc1nc2ccc(NC(=O)c3ccccc3)cc2s1	-106.3*
OCCc1ccc(-c2ccc(Cl)cc2)o1	-65.1*
COc1ccc(/C(C)=N/N2C(=O)c3ccccc3NC2c2ccc(O)c(OC)c2)cc1 (stereo not drawn)	-65.7*
COC(=O)C1C(=O)c2c([nH]c(C(=O)OC3CCCC3)c2C)CC1C (stereo not drawn)	-131.3*
CCCCOc1ccc(C(=O)NNC(=S)NC(=O)CC)cc1	85.4
Cc1cccc(Nc2nc(-c3cccs3)cs2)n1	-90.5*
COc1ccc(/C=N/Nc2nc3ccccc3s2)cc1O	59.7
Cc1cc(NC(=O)CSc2nc3ccsc3c(=O)n2Cc2ccccn2)n[nH]1	-78.7*
Nc1ccc2c(c1Cl)C(=O)c1ccc(N)c(Cl)c1C2=O	-88.0*
OCc1cn(-c2ccccc2)nc1-c1ccc(Br)cc1	-116.7*
Cc1ccc2nc(NNC(=O)c3ccc(S(=O)(=O)N4CCc5ccccc5C4)cc3)sc2c1	96.0
COc1cccc(N/N=C/c2cccc(Br)c2O)c1	-117.1*
O=C(NC(=S)Nc1ccc(CN2CCOCC2)cc1)c1ccco1	-117.2*
Nc1ccc(NC(=O)NC2CCCCC2)cc1[N+](=O)[O-]	-160.8*
COCc1cc(=O)n2[nH]c(-c3ccc(C)cc3)cc2n1	-127.6*
CC1c2cc3c(cc2CCN1C(=O)c1cccc(Cl)c1)OCCCO3 (stereo not drawn)	-64.6*
CC(C)(C)c1ccc(C(=O)Nc2cccnc2)cc1	-91.0*
COC(=O)CCCNC(=O)c1ccc2oc(CCCc3ccccc3)nc2c1	-62.1*
COc1ccc(NC(=O)C#Cc2ccccc2)cc1OC	-212.3*
O=C(CSC(=S)N1CCOCC1)c1cc2ccccc2oc1=O	-63.2*
Cc1cc(C)nc(NC(=O)CSc2nc3ccccc3o2)n1	-153.2*
O=C(CSc1nnc(-c2cccc(F)c2)o1)N1CCOCC1	-75.4*
O=c1[nH]c(N/N=C/c2ccc(O)cc2)nc2ccccc12	-157.8*
C=CCn1c(C)csc1=Nc1ccc(C(C)=O)cc1	-98.9*
CCCCN1CCc2c([nH]c3ccccc23)C1=O	-127.6*
SMILES	aSyn UTR act
NC1=NC(=O)/C(=C\c2cc([N+](=O)[O-])ccc2Cl)S1	-95.2*
CCn1c(COc2ccc(OC)cc2)nc2ccccc21	-94.4*
CSc1ncccc1C(=O)OCc1ccccc1	-66.3*
O=C(/C=C/c1ccccc1)CC(=O)c1ccccc1O	-201.1*
COc1ccc(-c2nnc(SCC(=O)Nc3cccc(Cl)c3)o2)cc1	-179.0*
N#Cc1ccsc1NC(=O)COc1ccc(-c2nnco2)cc1	-95.8*
Cc1nc(C(=O)Nc2ccccc2)sc1C1(C)CC(c2cccnc2)=NO1 (stereo not drawn)	-111.1*
c1ccc(-n2cnc3cc(NCc4ccccn4)ccc32)cc1	-66.1*
COc1cccc(NC(=S)NN=C2CCCCCC2)c1	-146.5*
COc1ccc(NC(=O)c2ccc(Br)o2)c([N+](=O)[O-])c1	-109.5*
Nc1ccccc1C(=O)N=Nc1[nH]c(N)c2ccccc12	-100.8*
CSc1nnc2c(n1)c(C)nn2-c1cccc(C)c1	-172.1*
Nc1ccc(-c2nc3ncccc3o2)c(O)c1	-175.5*
Cc1cccn2c(=O)c3cc(C(=O)NCC4CCCO4)c(=N)n(CCc4ccccc4)c3nc12 (stereo not drawn)	-100.8*
CCN(CC)c1ccc(CNc2ccc(Br)cn2)cc1	-102.7*
O=C(Nc1ncc(Cc2ccc(SC(F)F)cc2)s1)c1ccccc1	67.7
